Molecules are shown by their SMILES. Compounds without any hit were thinned out: in the full panel of roughly 83,000, 20% have a hit.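 Each cell line was grown in a 96-well plate and treated with one concentration of compound for 48 hours. Values below 10 were considered active.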 Active and inactive are the calls of the source.

This test concerns SW-620 colon. Briefly: NCI-60 one-dose screen, 48 h (100 = growth as untreated, 0 = no growth, -100 = all killed). Conditions: 10 µM unless noted. The method, then:
Growth inhibition of the SW-620 human tumor cell line is measured as a screen for anti-cancer activity. Cells are grown in 96 well plates and exposed to the test compound for 48 hours. Compounds are tested at a single concentration, which is 10^-5 M for most compounds. The reported endpoint is percent growth (GI% or GIPRCNT), where numbers from 0 - 100% represent growth inhibition, and numbers from -100% - 0 represent cell death. For example, a value of 40 represents 60% growth inhibition. A value of 0 means no net growth occurred over the course of the experiment. A value of -40 indicates 40% of cells at the beginning of the experiment died by the end of the experiment. A value of -100 means all cells are dead at the end of the experiment.
NCI-60 Human Tumor Cell Lines Screen was performed using the standard one-dose NCI protocol, which is described in more detail at https://dtp.cancer.gov/discovery_development/nci-60/default.htm.
Compounds with GIPRCNT values below 10 were considered active. Activity score was based on GIPRCNT using the following formula: […]
Score is 0 for GIPRCNT values of 100 or above, 50 for GIPRCNT values of 0, and 100 for GIPRCNT values of -100.
As for `CCCCCCC(C)N(CC(C)(C)O)C(=O)c1ccc([N+](=O)[O-])cc1` (stereo not given), the growth was 95.8% (inactive). Then `COC(=O)C(Cc1cnc[nH]1)N1CC(=O)N2[C@@H](c3ccccc3)SC[C@H]2C1=O` (stereo not given in full), with 108% (inactive); and `CN1CCN(Cc2ccc(NC(=O)c3ccc(C#Cc4c(N)ncc5ccc(F)cc45)cc3)cc2C(F)(F)F)CC1`, with -52.5% (active); and `C/C=C/C/C=C/[C@H](C)C[C@H](O)[C@@H]1C[C@@H]2O[C@H]2/C=C/[C@H](O)[C@@H](O)/C=C/C[C@H](C)CC(=O)O1`, with 94.1% (inactive). Take `COC(=O)c1ccc2[nH]c(O)c(C(=Nc3ccc(N(C)C(=O)CN4CCN(C)CC4)cc3)c3ccc(N)cc3)c2c1`: the growth was 70.3% (inactive). The value for `CC(C)(C)c1ccc(OCCOC(=O)CBr)cc1` was 86.2% (inactive).

In the case of `COc1ccccc1Nc1nnc(COc2ccc(CNC(=O)CCCC/C=C/C(C)C)cc2OC)o1`, the growth is 105% (inactive). The value for `O=C1NCCN1/N=C/c1c(Cl)nc2n1CCS2` was 103% (inactive); that for `CCCCCSc1ccc2nc(NC(=O)OCCC)sc2c1` was 22.9% (inactive). Then `COC1=C(OC)C(=O)c2ccccc2C1=O`, with 97% (inactive); and `CC(=O)N1N=C(c2ccc(Cl)cc2)CC1c1cn(-c2ccccc2)nc1-c1ccc([N+](=O)[O-])cc1` (stereo not given), with 99% (inactive). Turning to `C/C=C(/C)C(=O)OC1C=C(CO)C(=O)C(OC(=O)C(C)(O)C(C)Cl)C1C(C)C` (stereo not given), the growth is -45.7% (active). Consider `CCCCCCCCCCCCCCCCNC(=O)Nc1ccc(C)c(NC(=O)NCCCCCCCCCCCCCCCC)c1`, for which the growth is 107% (inactive). The value for `COc1ccc(-n2nnnc2-c2cn[nH]c2C(F)(F)F)cc1` was 94.6% (inactive); that for `CC(C)(C)OC(=O)N1C/C(=C\c2ccccc2)C(=O)/C(=C/c2ccccc2)C1` was 93.7% (inactive); that for `CCCCCCCCCCCCc1ccc([N+](CC)(CC)CC)cc1` was 58.8% (inactive).

Take `C/C(=N\Nc1cccc(Cl)n1)c1ccccn1`: the growth is 32.5% (inactive).

Turning to `CC(C)(C)c1ccc([I+]c2ccc(C(C)(C)C)cc2)cc1`, the growth was 14.9% (inactive).

`CCCCCSc1ccc2nc(NC(=O)OCC)sc2c1`: the growth was 19.6% (inactive). The value for `Cc1nc2c(nnn2-c2ccccc2)c2nc(-c3ccccc3)oc(=O)c12` was 109% (inactive). In the case of `O=C(N/N=C/c1coc2ccccc2c1=O)c1cc2oc(-c3ccccc3)cc2[nH]1`, the growth was 102% (inactive). In the case of `COc1cc(OC)c(NC(=O)n2ncc3cc(Nc4ncnc5ccccc45)ccc32)cc1Cl`, the growth is 116% (inactive). The value for `Br/C(=N\Nc1nn[nH]n1)c1ccccc1` was 102% (inactive); that for `CCC(C)C1NC(=O)C(CCCCN)NC(=O)C(CCCCN)NC(=O)C(CC(C)C)NC(=O)C(CCCCN)NC(=O)C(C(C)CC)NC(=O)C(C(C)C)NC(=O)C(C(C)CC)NC(=O)C(CCCCN)NC(=O)C(CCCCN)NC(=O)C(C)NC(=O)C(CCCCN)NC(=O)C(CC(C)C)NC1=O` (stereo not given) was 39.1% (inactive). Regarding `Cc1cc2cn3c4ccc(O)cc4nc(N)c3c2cc1C`, the growth is 11% (inactive). The value for `CCCCCCN(CCCCCC)CCC(=O)Nc1ccc(S(=O)(=O)c2ccc(NC(=O)CCN(CCCCCC)CCCCCC)cc2)cc1` was 84.6% (inactive); that for `CSC1=Nc2c(c(C)c(-c3ccccc3)n2CCCCl)C2=NC(=O)CN12` was 44.4% (inactive); that for `CCOC(=O)c1ccc2n1CCCc1cnc(NC(C)=O)nc1-2` was 106% (inactive). Then `O=C(Nc1ccc(-n2cc(-c3ccncc3)c(-c3ccc(Cl)c(O)c3)n2)cc1)c1ccc(Cl)c(C(F)(F)F)c1`, with -79.4% (active).

As to `c1cc[c]([Bi]([c]2ccccc2)[c]2ccccc2)cc1`, the growth was 92.9% (inactive).

Turning to `Cc1ccc(CC(=O)O)c(C)c1`, the growth was 102% (inactive). In the case of `O=C1OC(c2ccc(-c3ccccc3)cc2)=C/C1=C/c1c2ccccc2cc2ccccc12`, the growth is 96.9% (inactive). In the case of `Cc1nc2ccccc2c(=O)n1-c1cccc(OCc2cn(-c3cccc(O)c3)nn2)c1`, the growth was 104% (inactive). The value for `COC(=O)c1ccc2[nH]c(O)c(C(=Nc3ccc(N(C)C(=O)CN4CCN(C)CC4)cc3)c3ccc(C)cc3)c2c1` was -26.5% (active). The value for `CCOc1nc(-c2ccccc2)cc2c(O)c(C(=O)N/N=C/c3ccccc3O)[nH]c(=O)c12` was 74.9% (inactive). Then `COc1cc(CNC(=O)CCCC/C=C/C(C)C)ccc1OCc1nnc(Nc2ccccc2F)o1`, with 98.9% (inactive); and `C/C(=N\Nc1ccc(Cl)cn1)c1ccccn1`, with 27% (inactive); and `CCCCCCNC(=O)Oc1ccc(/C(=C(/C)Cc2ccc(OC)cc2)c2ccc(OCCN3CCCCC3)cc2)cc1`, with 84.6% (inactive). In the case of `Cc1cc(CSc2ccc(Cl)cc2)ccc1N`, the growth was 126% (inactive). Then `N=C(c1ccccc1)N(Cc1ccccc1)Cc1ccccc1`, with 89.4% (inactive).

(Values after PubChem BioAssay (NCI).)
